DUX4 txn inh – inhibitors of DUX4-driven ZSCAN4 reporter expression, primary screen, 293T cells, Gaussia and Italica luciferase; 293T-iDUX4 ZSCAN4-Gaussia luciferase reporter, 24 h; hits give low values; activity change, negative = inhibition, % (no concentration beside the values); actives 0.8% (n = 37,000); AID 1224904, 2016;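 active = mean inhibition of at least 10% in the main channel, exceeding the control channel by a set limit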
Hits are given with their value; 0 = inactive; ! = not confirmed by another sample. Shown is part of a subset that was picked to be rich in hits.

SMILES	DUX4 txn inh
COc1ccc(NC(=O)Nc2ccc3c(c2)[C@H]2C[C@@H](CC(=O)N4CCc5ccccc5C4)O[C@@H](CO)[C@H]2O3)cc1	0
OC[C@@H]1[C@H](c2ccc(C#Cc3cccnc3)cc2)[C@H]2CN(Cc3ccccc3F)CCCCN12	-57
CNC[C@@H]1OCCCC[C@@H](C)Oc2ccc(NC(=O)Cc3ccccc3)cc2C(=O)N([C@H](C)CO)C[C@@H]1C	0
C[C@H](CO)N1C[C@H](C)[C@@H](CN(C)Cc2ccc(C(=O)Nc3ccccc3N)cc2)OCc2cnnn2CCCC1=O	-20
COc1ccc2c3c(n(C)c2c1)[C@H](CO)N(Cc1ccccc1Cl)CC31CCN(C(C)=O)CC1	0
O=C(c1ccncc1)N1C[C@@H]2N[C@H](C1)C2c1ccc(/C=C/c2ccccc2)cc1 (stereo partly drawn)	0
C[C@H]1CN([C@@H](C)CO)C(=O)CCCn2nncc2CO[C@@H]1CN(C)Cc1ccc(O)cc1	0
C[C@@H]1CN([C@@H](C)CO)C(=O)CCCn2cc(nn2)CO[C@@H]1CN(C)C(=O)Nc1ccnc(N2CCOCC2)c1	0
CO[C@H]1CN(C)C(=O)c2cc(NS(C)(=O)=O)ccc2OC[C@@H](C)N(C(=O)NC(C)C)C[C@H]1C	0
COc1ccc2c3c([nH]c2c1)[C@@H](CO)N(Cc1ccncc1)CC31CN(CC2CCOCC2)C1	0
N#Cc1ccc(-c2ccc(C3[C@@H]4CN(C(=O)Nc5ccc(C(F)(F)F)cc5)C[C@H]3N4)cc2)cc1 (stereo partly drawn)	-49!
c1cc(-c2ccc(C3[C@@H]4CN(Cc5nccs5)C[C@H]3N4)cc2)ccn1 (stereo partly drawn)	0
COCC(=O)N1CC2(C1)[C@H](c1ccccc1)[C@@H](CO)N2Cc1ccccc1OC	0
COc1ccccc1C#Cc1ccc2c(c1)[C@@H]1[C@@H](CCN1C(=O)c1ccc(F)cc1)[C@H](CO)N2	0
CC(=O)N1[C@@H](CO)[C@H](c2ccccc2)C12CN(C(=O)Nc1ccccc1F)C2	0
O=C(C[C@H]1C[C@@H]2c3cc(NC(=O)Nc4ccccc4F)ccc3O[C@@H]2[C@H](CO)O1)NCc1cc(F)ccc1F	0
O=C(C[C@@H]1C[C@H]2c3cc(NC(=O)Nc4ccccc4F)ccc3O[C@H]2[C@@H](CO)O1)NCCc1ccccc1	-22
C[C@H]1CN([C@@H](C)CO)C(=O)c2c(c3ccccc3n2C)-c2ccccc2CO[C@@H]1CN(C)Cc1ccc(Cl)c(Cl)c1	-49
OC[C@@H]1[C@@H](c2ccc(C#Cc3ccccc3F)cc2)[C@H]2CN(Cc3cncnc3)CCCCN12	0
O=C(Nc1cc(F)ccc1F)N1C[C@@H]2[C@H](c3ccccc31)[C@@H](CO)N2CC1CCCC1	0
COCC#Cc1ccc2c(c1)O[C@H](CN(C)CC1CCCCC1)[C@H](C)CN([C@H](C)CO)S2(=O)=O	0
C/C=C/c1ccc([C@H]2[C@@H](CO)N(C(=O)CC)[C@@H]2CNC(=O)C2CC2)cc1	0
OC[C@H]1[C@H](c2ccc(C#Cc3cccnc3)cc2)[C@@H]2CN(Cc3ccccc3F)CCCCN12	-38
CCS(=O)(=O)Nc1ccc2c(c1)C(=O)N(C)C[C@@H](OC)[C@H](C)CN(C(=O)c1ccc3c(c1)OCO3)[C@H](C)CO2	0
COc1cccc(S(=O)(=O)N2CCCCN3[C@H](CO)[C@@H](c4ccc(-c5cccnc5)cc4)[C@H]3C2)c1	0
SMILES	DUX4 txn inh
C/C=C/c1ccc([C@@H]2[C@H]3CN(C(=O)c4ccncc4)CC(=O)N3[C@H]2CO)cc1	0
O=C(O)C[C@H]1C[C@@H]2c3cc(NC(=O)Nc4ccccc4F)ccc3O[C@@H]2[C@H](CO)O1	0
O=S(=O)(c1ccccc1)N1CCCCN2[C@H](CO)[C@H](c3ccc(C#CC4CCCC4)cc3)[C@H]2C1	-19
CN(C)C(=O)c1ccc(-c2ccc(C3[C@@H]4CN(C(=O)Cc5ccncc5)C[C@H]3N4)cc2)cc1 (stereo partly drawn)	0
O=C(Nc1ccccc1F)N1CCCCN2[C@@H](CO)[C@H](c3ccc(C#Cc4cccnc4)cc3)[C@@H]2C1	0
CC=Cc1ccc2n(c1=O)C[C@H]1[C@H](CO)[C@@H](C(=O)NCc3ccccc3)[C@@H]2N1C (mixture of isomers)	0
COc1ccc2c3c(n(C)c2c1)[C@@H](CO)N(S(C)(=O)=O)CC31CCN(C(=O)C2CCCC2)CC1	0
COc1ccc2c3c(n(C)c2c1)[C@@H](CO)N(C(=O)C1CCOCC1)CC31CN(C(=O)Nc2cccc(F)c2)C1	0
C[C@@H]1CN([C@H](C)CO)C(=O)c2cc(-c3cccc(C#N)c3)cnc2O[C@H]1CN(C)C(=O)C1CCOCC1	0
O=C1CNC[C@@H]2[C@H](c3ccc(C#CC4CCCCC4)cc3)[C@@H](CO)N12	0
COc1cccc(S(=O)(=O)N2C[C@@H](O)COC[C@H]3O[C@@H](CC(=O)Nc4ccccc4)CC[C@@H]32)c1	0
C[C@H](O)C#Cc1ccc2c(c1)O[C@H](CN(C)C(=O)Cc1ccccn1)[C@@H](C)CN([C@@H](C)CO)S2(=O)=O	0
O=C(c1ccccc1)N1CC(=O)N2[C@@H](CO)[C@H](c3ccc(-c4ccccc4)cc3)[C@@H]2C1	0
